Source: PubChem BioAssay (NCI)
This is part of a sample that, as a whole, favours compounds with a hit. Of some 83,000 tested, about 20% had one in any assay.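 Note: values are percent growth. 100 is the growth of untreated cells, values between 100 and 0 indicate rising inhibition; between -100 and 0 indicates cell death.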 Calls of active or inactive are those of the source. The calls were made as follows: active = growth percent below 10; inactive = the rest.

What was measured:
Assay in all cases: NCI-60 one-dose screen, 48 h (100 = growth as untreated, 0 = no growth, -100 = all killed)
[1] = test system: HCT-15 colon; settings: 10 µM unless noted
[2] = test system: HT29 colon; settings: 10 µM unless noted
[3] = test system: SNB-75 CNS; settings: 10 µM unless noted
[4] = test system: SNB-19 CNS; settings: 10 µM unless noted
[5] = test system: U251 CNS; settings: 10 µM unless noted
[6] = test system: PC-3 prostate; settings: 10 µM unless noted
[7] = test system: SK-MEL-5 melanoma; settings: 10 µM unless noted
[8] = test system: UACC-62 melanoma; settings: 10 µM unless noted
[9] = test system: LOX IMVI melanoma; settings: 10 µM
[10] = test system: SK-MEL-28 melanoma; settings: 10 µM unless noted
[11] = test system: SK-MEL-2 melanoma; settings: 10 µM unless noted
[12] = test system: SN12C renal; settings: 10 µM unless noted
[13] = test system: UO-31 renal; settings: 10 µM unless noted
[14] = test system: TK-10 renal; settings: 10 µM unless noted
[15] = test system: ACHN renal; settings: 10 µM unless noted
[16] = test system: CAKI-1 renal; settings: 10 µM unless noted
[17] = test system: A498 renal; settings: 10 µM unless noted
[18] = test system: CCRF-CEM leukemia; settings: 10 µM unless noted
[19] = test system: MOLT-4 leukemia; settings: 10 µM unless noted
[20] = test system: EKVX NSCLC; settings: 10 µM unless noted

Measured: growth

CCCC(=O)CC(=O)c1ccccc1
inactive: [1] 103% | [2] 91.1% | [3] 105% | [4] 103% | [5] 86% | [6] 94.7% | [7] 99.5% | [8] 103% | [9] 97.5% | [10] 107% | [11] 78.5% | [12] 96.3% | [13] 90.8% | [14] 94.8% | [15] 105% | [16] 107% | [17] 70.4% | [18] 97.5% | [19] 107%

O=C1NC(=O)/C(=C\c2ccncc2)N1
inactive: [1] 98.7% | [2] 99.7% | [3] 92% | [4] 101% | [5] 100% | [6] 96.3% | [7] 97.2% | [8] 95.8% | [9] 100% | [10] 101% | [11] 104% | [12] 95.9% | [13] 95.5% | [14] 105% | [15] 97.9% | [16] 100% | [17] 94.1% | [18] 105% | [19] 111%

C/C(=N\N=C(/C)c1cccc([N+](=O)[O-])c1)c1cccc([N+](=O)[O-])c1
inactive: [1] 100% | [2] 87.9% | [3] 83.8% | [4] 80.7% | [5] 91.1% | [6] 86.7% | [7] 94.3% | [8] 93.2% | [9] 91.6% | [10] 101% | [11] 90.8% | [12] 81.7% | [13] 92.8% | [14] 90.8% | [15] 99.4% | [16] 99.5% | [17] 97.9% | [18] 96.5% | [19] 102%

N#C/C(=C\c1ccc(C#N)cc1)C(=O)c1ccccc1
inactive: [1] 95.7% | [2] 104% | [3] 77.8% | [4] 93.4% | [5] 94.3% | [6] 87.6% | [7] 106% | [8] 92.8% | [9] 98.8% | [10] 121% | [11] 101% | [20] 109% | [12] 95.7% | [14] 132% | [15] 101% | [17] 118% | [18] 92.9%

CCOC(=O)/C(C#N)=C\c1c[nH]c2ccccc12
inactive: [1] 93.8% | [2] 105% | [3] 85.9% | [4] 97.6% | [5] 98.1% | [6] 99.1% | [7] 106% | [8] 85.2% | [9] 93.2% | [10] 206% | [11] 105% | [12] 90.5% | [13] 69.6% | [14] 221% | [15] 85.1% | [16] 30.8% | [17] 153% | [18] 108% | [19] 81.6%

C=COC(=O)C(C)(C)C
inactive: [1] 102% | [2] 104% | [3] 90.4% | [4] 95.3% | [5] 99.4% | [6] 95.3% | [7] 99.9% | [8] 99.9% | [9] 96.4% | [10] 108% | [11] 94.7% | [12] 93.6% | [13] 84.5% | [14] 98.6% | [15] 108% | [16] 92.2% | [17] 95.1% | [18] 91.9% | [19] 92.5%

COc1ccc(-c2csc(NC(=O)Nc3nc(-c4ccc(OC)cc4)cs3)n2)cc1
inactive: [1] 86.5% | [2] 104% | [3] 99.2% | [4] 96.6% | [5] 79.5% | [6] 67.4% | [7] 29.3% | [8] 81.3% | [9] 83.6% | [10] 99% | [11] 116% | [12] 93.6% | [13] 75.4% | [14] 99.8% | [15] 90.1% | [16] 81.5% | [17] 96.3% | [18] 76% | [19] 34.8%

Clc1ccc(C(SCc2ccccc2)SCc2ccccc2)cc1
inactive: [1] 97.8% | [2] 90.9% | [3] 91.3% | [4] 105% | [5] 88.7% | [6] 85.9% | [7] 98.8% | [8] 82.1% | [9] 94.3% | [10] 96.3% | [11] 103% | [12] 104% | [13] 90% | [14] 104% | [15] 101% | [16] 85% | [17] 81.3% | [18] 83.4%

CCOC(=O)CNC
inactive: [1] 99.1% | [2] 117% | [3] 83.4% | [4] 100% | [5] 89.4% | [6] 93.9% | [7] 101% | [8] 94.8% | [9] 95.6% | [10] 105% | [11] 117% | [12] 96.4% | [13] 107% | [14] 126% | [15] 91.1% | [16] 94.6% | [17] 83.1% | [18] 92.3% | [19] 103%

Cc1cc(=O)n(Nc2ccccc2)c(O)c1C#N
inactive: [1] 112% | [2] 105% | [3] 97.4% | [4] 103% | [5] 103% | [6] 99.4% | [7] 104% | [8] 103% | [9] 96.6% | [10] 111% | [11] 96.4% | [12] 99.4% | [13] 62% | [14] 104% | [15] 104% | [16] 92.5% | [17] 115% | [18] 99.8% | [19] 103%

CC12CCC3c4ccc(O)cc4CCC3C1CCC2=O (centres undefined)
inactive: [1] 101% | [2] 96.4% | [3] 93.4% | [4] 98.2% | [5] 101% | [6] 85.3% | [7] 101% | [8] 94.6% | [9] 103% | [10] 106% | [11] 98.7% | [20] 83.8% | [12] 96.2% | [14] 91.1% | [15] 103% | [16] 102% | [18] 93.7% | [19] 81.1%

Cn1/c(=N\N=C\c2ccccc2OCCO)sc2ccccc21
inactive: [1] 82.4% | [2] 109% | [3] 115% | [4] 96.7% | [5] 100% | [6] 76.5% | [7] 88% | [8] 90% | [9] 100% | [10] 124% | [11] 104% | [12] 102% | [13] 57.2% | [14] 109% | [15] 92.5% | [16] 88.9% | [17] 103% | [18] 93.3% | [19] 62.7%

CS(=O)(=O)c1ccc(/C=C\C(=O)O)cc1
inactive: [1] 96.1% | [2] 104% | [3] 80.2% | [4] 102% | [5] 104% | [6] 98.1% | [7] 99.5% | [8] 111% | [9] 98% | [10] 105% | [11] 109% | [12] 103% | [13] 83.5% | [14] 101% | [15] 108% | [16] 98.2% | [17] 48.6% | [18] 101%

Cc1ccc(C)c2c1CCC2=O
inactive: [1] 100% | [2] 105% | [3] 86.1% | [4] 93% | [5] 103% | [6] 98.6% | [7] 97.5% | [8] 99.9% | [9] 96.2% | [10] 104% | [11] 122% | [12] 102% | [13] 90.6% | [14] 105% | [15] 102% | [16] 95.9% | [17] 56.8% | [19] 121%
active: [18] -32.7%

Ic1cccs1
inactive: [1] 109% | [2] 94.2% | [3] 105% | [4] 99.6% | [5] 96.3% | [6] 99.5% | [7] 104% | [8] 98.5% | [9] 96.9% | [10] 111% | [11] 97.9% | [12] 98.9% | [13] 90.5% | [14] 95.8% | [15] 103% | [16] 101% | [17] 96.5% | [18] 96% | [19] 98.9%

CCN(Cc1ccc(Cl)c(Cl)c1)c1ccc2nc(N)nc(N)c2c1C
active: [1] -82.1% | [2] -79.1% | [3] -94.7% | [4] -97.4% | [5] -92% | [6] -62.2% | [7] -98.2% | [8] -86.1% | [9] -87.5% | [10] -95.4% | [11] -78% | [12] -75.6% | [13] -82.7% | [14] -84.3% | [15] -95.6% | [16] -67% | [17] -78.2% | [18] -5.59% | [19] -59.5%
